From the supplement of paper PMC10338343
± gives the standard deviation.

System: MILI (PIWIL2) piRISC loaded with L1MC piRNA (26 nt)
Experiment: pre-steady-state target cleavage rate (min^-1); guide: L1MC piRNA 5'p-UAACUAAAUACUAUGCAAGCUGUAGG; MIWI and MILI are mouse PIWI proteins and EfPiwi is from a freshwater sponge; tags in brackets are library labels; higher = faster piRNA-guided slicing of the target
Conditions: auxiliary factor: none (no GTSF1)
Summary of the method: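 The pre-steady-state cleavage rate came from a burst-and-steady-state fit to pooled data from three Cleave-'n-Seq trials, in which uncleaved targets were sequenced and normalised to depth and to weakly complementary targets. Each reaction held 0.1 nM transcribed, DNA-blocked target RNA library and 1 nM active affinity-purified piRISC carrying one synthetic guide, with or without 500 nM GTSF1 partner protein, in HEPES–potassium acetate buffer at 33 °C for 0–8 or 0–960 min. k3 was capped at 0.0001 min^-1.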

| Sequence | pre-steady-state target cleavage rate |
| --- | --- |
| UCCUGGAUGUCGAACGUAUGAUUUUAGUUA | < 0.0001 |
| UCCUGGAUGUCGAUGGAUUGUAUUUAGUUA | < 0.0001 |
| UCCUGGAUGUCGAACGAAUCUAUUUAGUUA | < 0.0001 |
| UCCUGGAUGUCGUUGCAUAGUUAAUAGUUA | 0.00434 ± 0.0022 |
| UCCUGGAUCAGCUUGCAUUCUAUUUACAAA | < 0.0001 |
| UCCUGGAUGUCGUUGCAUAGUUUUAAGUUA | 0.0042 ± 0.0022 |
| UCCUGGAUGUCGAAGCAUAGAAUUUAGUAA | < 0.0001 |
